Measured values from PMC5700166.
Residue numbers refer to the chain shown, from its start.

Key:
Assay in all cases: protein-binding microarray (PBM); PBM: ~300 nM protein, 6 mM HEPES pH 7.8, 80 mM KCl, 0.5 mM EDTA, 0.5 mM EGTA, 6% glycerol, 35 ng/ul poly-dIdC, 1% milk, 1 h, room temperature; Ap Aiptasia and Nv Nematostella (sea anemones) / Co Capsaspora / Aq Amphimedon (sponge) / Dm Drosophila / Hu human; RHD is the Rel homology domain; high values mean tight binding
Conditions in all cases: dsDNA, one strand shown
GST-Ap-NF-kB RHD = biological target: T1, GST-Ap-NF-kB RHD (Exaiptasia pallida (Aiptasia), UniProt A0A913YAJ5 2-422)
T1 sequence: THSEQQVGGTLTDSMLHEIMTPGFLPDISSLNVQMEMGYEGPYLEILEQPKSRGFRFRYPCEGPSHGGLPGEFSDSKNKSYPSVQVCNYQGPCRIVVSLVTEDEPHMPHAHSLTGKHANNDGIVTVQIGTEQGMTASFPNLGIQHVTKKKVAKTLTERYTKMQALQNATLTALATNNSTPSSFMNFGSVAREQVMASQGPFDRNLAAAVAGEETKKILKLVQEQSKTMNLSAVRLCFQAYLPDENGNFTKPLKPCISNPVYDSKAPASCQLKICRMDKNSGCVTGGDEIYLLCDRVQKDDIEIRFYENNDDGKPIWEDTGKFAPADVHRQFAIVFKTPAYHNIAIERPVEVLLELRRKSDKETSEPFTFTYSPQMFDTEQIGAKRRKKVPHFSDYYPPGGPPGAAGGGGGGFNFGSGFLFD

[1] = biological target: T2, GST-Nv-NF-kB (Cys allele) (Nematostella vectensis, UniProt E5G601 2-411)
T2 sequence: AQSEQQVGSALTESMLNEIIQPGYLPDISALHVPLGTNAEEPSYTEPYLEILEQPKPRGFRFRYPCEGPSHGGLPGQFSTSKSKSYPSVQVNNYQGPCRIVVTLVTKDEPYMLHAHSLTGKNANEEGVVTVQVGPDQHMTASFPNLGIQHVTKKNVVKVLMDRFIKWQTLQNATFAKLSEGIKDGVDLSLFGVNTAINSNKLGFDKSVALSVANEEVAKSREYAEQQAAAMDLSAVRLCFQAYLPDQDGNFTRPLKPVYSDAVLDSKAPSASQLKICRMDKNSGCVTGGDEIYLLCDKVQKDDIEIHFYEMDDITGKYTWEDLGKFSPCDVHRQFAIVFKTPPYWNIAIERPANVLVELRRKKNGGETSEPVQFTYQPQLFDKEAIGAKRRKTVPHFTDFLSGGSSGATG

[2] = biological target: T3, GST-Nv-NF-kB (Ser allele) (Nematostella vectensis, UniProt A7UNT2 2-411)
T3 sequence: T2 sequence with Q21R, C66S, S207N, E215Q, V217A, E225K, A268E, D399E

GST-Co-NF-kB = biological target: T4, GST-Co-NF-kB (Capsaspora owczarzaki, UniProt F1ARL5 200-546)
T4 sequence: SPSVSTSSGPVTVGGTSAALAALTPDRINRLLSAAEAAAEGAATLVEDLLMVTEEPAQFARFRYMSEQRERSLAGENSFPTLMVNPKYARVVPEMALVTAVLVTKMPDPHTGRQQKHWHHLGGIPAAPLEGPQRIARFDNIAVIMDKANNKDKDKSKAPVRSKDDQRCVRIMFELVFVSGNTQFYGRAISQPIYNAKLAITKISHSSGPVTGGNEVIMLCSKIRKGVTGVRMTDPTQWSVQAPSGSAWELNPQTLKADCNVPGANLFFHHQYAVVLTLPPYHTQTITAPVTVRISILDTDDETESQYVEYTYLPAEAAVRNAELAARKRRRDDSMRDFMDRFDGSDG

GST-Dm-Relish = biological target: T5, GST-Dm-Relish (Drosophila melanogaster, UniProt Q94527 99-473)
T5 sequence: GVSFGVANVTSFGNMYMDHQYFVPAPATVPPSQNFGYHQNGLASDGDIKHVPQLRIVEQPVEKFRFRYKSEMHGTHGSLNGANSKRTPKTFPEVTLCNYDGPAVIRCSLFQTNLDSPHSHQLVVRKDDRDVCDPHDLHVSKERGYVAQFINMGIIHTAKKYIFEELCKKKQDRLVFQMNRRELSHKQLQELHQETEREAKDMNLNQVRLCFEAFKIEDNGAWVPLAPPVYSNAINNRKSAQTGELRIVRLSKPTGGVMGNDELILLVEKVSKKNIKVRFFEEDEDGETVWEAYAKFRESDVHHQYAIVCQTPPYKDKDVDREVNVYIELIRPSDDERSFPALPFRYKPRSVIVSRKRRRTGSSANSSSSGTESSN

GST-Aq-NF-kB = biological target: T6, GST-Aq-NF-kB (Amphimedon queenslandica, UniProt A9Y5G7 2-389)
T6 sequence: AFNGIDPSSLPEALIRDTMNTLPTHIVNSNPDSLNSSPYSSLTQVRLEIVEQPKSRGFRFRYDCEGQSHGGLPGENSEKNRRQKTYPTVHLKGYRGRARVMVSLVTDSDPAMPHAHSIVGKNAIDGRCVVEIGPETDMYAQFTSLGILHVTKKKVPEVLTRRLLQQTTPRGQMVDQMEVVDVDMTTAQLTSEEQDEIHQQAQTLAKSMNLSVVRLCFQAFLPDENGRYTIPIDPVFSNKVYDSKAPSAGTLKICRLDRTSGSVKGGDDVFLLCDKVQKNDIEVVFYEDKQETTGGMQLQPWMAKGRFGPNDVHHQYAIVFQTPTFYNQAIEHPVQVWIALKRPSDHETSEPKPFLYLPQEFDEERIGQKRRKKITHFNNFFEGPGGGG

GST-Hu-p50 = GST-Hu-p50 (Homo sapiens, UniProt P19838 7-356)
GST-Hu-p50, sequence (P19838 7-356): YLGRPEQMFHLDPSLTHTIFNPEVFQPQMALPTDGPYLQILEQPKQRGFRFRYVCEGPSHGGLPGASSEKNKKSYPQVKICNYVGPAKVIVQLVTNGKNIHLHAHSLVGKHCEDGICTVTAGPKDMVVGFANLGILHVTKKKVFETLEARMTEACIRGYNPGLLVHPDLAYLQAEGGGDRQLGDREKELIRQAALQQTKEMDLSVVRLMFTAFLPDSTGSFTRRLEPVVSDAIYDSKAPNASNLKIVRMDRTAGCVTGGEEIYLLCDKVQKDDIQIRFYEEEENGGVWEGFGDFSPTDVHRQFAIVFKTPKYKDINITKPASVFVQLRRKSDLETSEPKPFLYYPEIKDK

| Sequence | binding signal (GST-Ap-NF-kB RHD) | binding signal [1] | binding signal [2] | binding signal (GST-Co-NF-kB) | binding signal (GST-Dm-Relish) | binding signal (GST-Aq-NF-kB) | binding signal (GST-Hu-p50) |
| --- | --- | --- | --- | --- | --- | --- | --- |
| CCGATTAACATCACGGGAATTCCTGATGTTAATCGGGTCTTGATTCGCTTGACGCTGCTG | 7.73 z-score | 7.86 z-score | 5.2 z-score | 5.35 z-score | 8.07 z-score | 8.38 z-score | 4.61 z-score |
| CCGATTAACATCAGGGAAAACCCTGATGTTAATCGGGTCTTGATTCGCTTGACGCTGCTG | 7.33 z-score | 9.72 z-score | 7.71 z-score | 3.49 z-score | 9.01 z-score | 10.2 z-score | 5.66 z-score |
| CCGATTAACATCAACTTTCCCCCTGATGTTAATCGGGTCTTGATTCGCTTGACGCTGCTG | 7.6 z-score | 7.45 z-score | 9.1 z-score | 9.36 z-score | 3.9 z-score | 6.57 z-score | 6.16 z-score |
| CCGATTAACATCAATAAAACCCCTGATGTTAATCGGGTCTTGATTCGCTTGACGCTGCTG | 5.73 z-score | 5.27 z-score | 5.34 z-score | 2.26 z-score | 7.35 z-score | 5.25 z-score | 6.19 z-score |
| CCGATTAACATCACAAACCCCCCTGATGTTAATCGGGTCTTGATTCGCTTGACGCTGCTG | 6.66 z-score | 4.96 z-score | 6.4 z-score | 3.99 z-score | 7.41 z-score | 5.34 z-score | 6.08 z-score |
| CCGATTAACATCAGGGATTCCCCTGATGTTAATCGGGTCTTGATTCGCTTGACGCTGCTG | 13.9 z-score | 13.2 z-score | 15.4 z-score | 6.68 z-score | 11.2 z-score | 11.5 z-score | 8.74 z-score |
| CCGATTAACATCAAAACATCCCCTGATGTTAATCGGGTCTTGATTCGCTTGACGCTGCTG | 6.41 z-score | 8.11 z-score | 8.22 z-score | 4.63 z-score | 8.65 z-score | 7.07 z-score | 5.91 z-score |
| CCGATTAACATCAGGGAGAACCCTGATGTTAATCGGGTCTTGATTCGCTTGACGCTGCTG | 4.28 z-score | 3.85 z-score | 1.28 z-score | 1.72 z-score | 4.39 z-score | 6.47 z-score | 2.75 z-score |
| CCGATTAACATCAGGGGGAAGACTGATGTTAATCGGGTCTTGATTCGCTTGACGCTGCTG | 5.87 z-score | 6.01 z-score | 6.96 z-score | 8.23 z-score | 4.92 z-score | 5.25 z-score | 6.29 z-score |
| CCGATTAACATCAAATTTTCCCGTGATGTTAATCGGGTCTTGATTCGCTTGACGCTGCTG | 4.26 z-score | 6.26 z-score | 7.05 z-score | 6.38 z-score | 3.36 z-score | 5.86 z-score | 4.58 z-score |
| CCGATTAACATCAGGGCTGCCCCTGATGTTAATCGGGTCTTGATTCGCTTGACGCTGCTG | 4.09 z-score | 3.62 z-score | 1.89 z-score | 1.21 z-score | 4.09 z-score | 6.85 z-score | 3.48 z-score |
| CCGATTAACATCAGGGGGGCGCATGATGTTAATCGGGTCTTGATTCGCTTGACGCTGCTG | 3.86 z-score | 3.14 z-score | 3.06 z-score | 3.25 z-score | 4.09 z-score | 4.07 z-score | 4.13 z-score |
| CCGATTAACATCAGACATTCCCCTGATGTTAATCGGGTCTTGATTCGCTTGACGCTGCTG | 7.03 z-score | 8.78 z-score | 8.26 z-score | 5.38 z-score | 4.78 z-score | 6.59 z-score | 5.51 z-score |
| CCGATTAACATCAGGGGAATACCTGATGTTAATCGGGTCTTGATTCGCTTGACGCTGCTG | 9.84 z-score | 11.8 z-score | 10.1 z-score | 5.97 z-score | 9.67 z-score | 10.5 z-score | 6.93 z-score |
| CCGATTAACATCAAAATTCCCCCTGATGTTAATCGGGTCTTGATTCGCTTGACGCTGCTG | 10.1 z-score | 11.6 z-score | 13.3 z-score | 11.3 z-score | 9.16 z-score | 9.32 z-score | 8.09 z-score |
| CCGATTAACATCAGGGGGAGGTATGATGTTAATCGGGTCTTGATTCGCTTGACGCTGCTG | 4.66 z-score | 4.16 z-score | 5.35 z-score | 6.26 z-score | 2.41 z-score | 3.87 z-score | 4.35 z-score |
| CCGATTAACATCAAAAAAAACCCTGATGTTAATCGGGTCTTGATTCGCTTGACGCTGCTG | 5.46 z-score | 6.25 z-score | 6.4 z-score | 1.62 z-score | 7.4 z-score | 7.35 z-score | 5.56 z-score |
| CCGATTAACATCAAGGGGGAAACTGATGTTAATCGGGTCTTGATTCGCTTGACGCTGCTG | 7.59 z-score | 7.46 z-score | 9.77 z-score | 8.9 z-score | 4.03 z-score | 5.71 z-score | 7.63 z-score |
| CCGATTAACATCAGAATTCCCCCTGATGTTAATCGGGTCTTGATTCGCTTGACGCTGCTG | 10.1 z-score | 11.8 z-score | 11.7 z-score | 10.8 z-score | 8.22 z-score | 8.47 z-score | 8.34 z-score |
| CCGATTAACATCAAGGGAGTTCCTGATGTTAATCGGGTCTTGATTCGCTTGACGCTGCTG | 4.53 z-score | 4.56 z-score | 2.92 z-score | 1.22 z-score | 5.02 z-score | 5.71 z-score | 3.7 z-score |
| CCGATTAACATCAAGAAACCCCCTGATGTTAATCGGGTCTTGATTCGCTTGACGCTGCTG | 9.53 z-score | 8.55 z-score | 9.47 z-score | 3.31 z-score | 10 z-score | 7.67 z-score | 7.53 z-score |
| CCGATTAACATCAGAGCCCCCCCTGATGTTAATCGGGTCTTGATTCGCTTGACGCTGCTG | 4.71 z-score | 3.96 z-score | 3.31 z-score | 3.1 z-score | 4.58 z-score | 4.2 z-score | 3.47 z-score |
| CCGATTAACATCAGAAAAACCCCTGATGTTAATCGGGTCTTGATTCGCTTGACGCTGCTG | 7.98 z-score | 8.56 z-score | 7.56 z-score | 2.03 z-score | 9.4 z-score | 7.67 z-score | 7.6 z-score |
| CCGATTAACATCACGGGGATTTCTGATGTTAATCGGGTCTTGATTCGCTTGACGCTGCTG | 9.25 z-score | 9.87 z-score | 10.8 z-score | 5.27 z-score | 9.88 z-score | 7.52 z-score | 7.58 z-score |
